# What was measured:
# Test in all cases: log2 fold change of tryptic peptide abundance, ligand vs vehicle (limited proteolysis) (log2 ratio); higher = more trypsin-susceptible (destabilized)
# UniProt P02918 = target: T1, UniProt P02918; conditions: peptide sequence: NSPPQYAGPIR; peptide start residue: 506; ligand concentration: 10 uM; sample: E. coli crude lysate
# T1 sequence (whole entry): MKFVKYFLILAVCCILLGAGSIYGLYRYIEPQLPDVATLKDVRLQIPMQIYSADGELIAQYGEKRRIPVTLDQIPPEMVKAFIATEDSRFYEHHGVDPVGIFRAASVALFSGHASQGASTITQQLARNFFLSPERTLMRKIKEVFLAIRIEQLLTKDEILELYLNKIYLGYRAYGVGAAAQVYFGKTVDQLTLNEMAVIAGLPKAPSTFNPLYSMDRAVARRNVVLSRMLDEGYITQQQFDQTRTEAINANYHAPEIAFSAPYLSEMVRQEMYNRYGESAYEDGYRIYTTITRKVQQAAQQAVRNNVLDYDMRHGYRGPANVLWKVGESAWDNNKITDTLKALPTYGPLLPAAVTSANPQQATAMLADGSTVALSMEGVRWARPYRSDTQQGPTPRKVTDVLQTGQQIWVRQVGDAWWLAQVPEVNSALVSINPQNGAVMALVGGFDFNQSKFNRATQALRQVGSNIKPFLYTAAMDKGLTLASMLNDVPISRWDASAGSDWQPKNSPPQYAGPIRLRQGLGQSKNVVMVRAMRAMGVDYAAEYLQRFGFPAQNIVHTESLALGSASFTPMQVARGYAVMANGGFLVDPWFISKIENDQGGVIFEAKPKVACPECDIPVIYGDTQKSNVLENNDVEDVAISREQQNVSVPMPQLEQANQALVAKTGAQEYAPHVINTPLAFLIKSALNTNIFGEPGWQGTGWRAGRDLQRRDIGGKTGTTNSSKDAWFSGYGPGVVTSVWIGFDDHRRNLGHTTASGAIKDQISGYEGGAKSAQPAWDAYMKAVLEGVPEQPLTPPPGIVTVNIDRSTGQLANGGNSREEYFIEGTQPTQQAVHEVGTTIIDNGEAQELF
# UniProt P02919 = target: T2, UniProt P02919; conditions: peptide sequence: QPNGQVWSPQNDDRR; peptide start residue: 542; ligand concentration: 10 uM; sample: E. coli crude lysate
# T2 sequence (whole entry): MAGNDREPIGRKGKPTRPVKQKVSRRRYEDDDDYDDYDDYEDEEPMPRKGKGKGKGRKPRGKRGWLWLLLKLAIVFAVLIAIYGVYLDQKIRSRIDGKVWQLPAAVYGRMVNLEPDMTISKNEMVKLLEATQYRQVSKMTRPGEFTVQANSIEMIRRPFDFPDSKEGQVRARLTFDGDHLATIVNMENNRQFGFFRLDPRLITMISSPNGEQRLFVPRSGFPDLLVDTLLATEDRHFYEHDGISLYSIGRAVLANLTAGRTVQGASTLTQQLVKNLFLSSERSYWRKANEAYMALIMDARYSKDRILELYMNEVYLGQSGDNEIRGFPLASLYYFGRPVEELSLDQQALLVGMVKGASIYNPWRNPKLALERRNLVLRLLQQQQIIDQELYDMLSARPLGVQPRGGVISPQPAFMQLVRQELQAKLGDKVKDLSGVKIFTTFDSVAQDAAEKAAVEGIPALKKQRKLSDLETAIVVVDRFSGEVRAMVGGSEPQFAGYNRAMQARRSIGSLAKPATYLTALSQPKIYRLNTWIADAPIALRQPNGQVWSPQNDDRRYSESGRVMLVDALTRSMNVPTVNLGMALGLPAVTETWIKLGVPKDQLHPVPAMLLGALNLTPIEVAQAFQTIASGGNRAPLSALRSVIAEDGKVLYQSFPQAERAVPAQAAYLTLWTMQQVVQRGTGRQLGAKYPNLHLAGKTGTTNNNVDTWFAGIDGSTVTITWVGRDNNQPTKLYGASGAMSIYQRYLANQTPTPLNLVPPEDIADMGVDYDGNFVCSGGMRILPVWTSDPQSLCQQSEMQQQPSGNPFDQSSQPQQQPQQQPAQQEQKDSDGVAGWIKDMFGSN
# UniProt P24228 = conditions: peptide sequence: AGLHQAGVDGK; peptide start residue: 403; ligand concentration: 10 uM; sample: E. coli crude lysate
# UniProt P77754 = target: T3, UniProt P77754; conditions: peptide sequence: DLNLTDAQK; peptide start residue: 54; ligand concentration: 10 uM; sample: E. coli crude lysate
# T3 sequence (whole entry): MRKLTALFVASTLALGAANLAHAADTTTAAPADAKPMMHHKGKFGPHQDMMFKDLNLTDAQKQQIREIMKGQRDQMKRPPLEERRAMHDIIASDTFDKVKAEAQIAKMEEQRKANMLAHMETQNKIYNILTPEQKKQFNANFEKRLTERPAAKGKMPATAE
# Chain of UniProt P24228 (P24228 whole entry): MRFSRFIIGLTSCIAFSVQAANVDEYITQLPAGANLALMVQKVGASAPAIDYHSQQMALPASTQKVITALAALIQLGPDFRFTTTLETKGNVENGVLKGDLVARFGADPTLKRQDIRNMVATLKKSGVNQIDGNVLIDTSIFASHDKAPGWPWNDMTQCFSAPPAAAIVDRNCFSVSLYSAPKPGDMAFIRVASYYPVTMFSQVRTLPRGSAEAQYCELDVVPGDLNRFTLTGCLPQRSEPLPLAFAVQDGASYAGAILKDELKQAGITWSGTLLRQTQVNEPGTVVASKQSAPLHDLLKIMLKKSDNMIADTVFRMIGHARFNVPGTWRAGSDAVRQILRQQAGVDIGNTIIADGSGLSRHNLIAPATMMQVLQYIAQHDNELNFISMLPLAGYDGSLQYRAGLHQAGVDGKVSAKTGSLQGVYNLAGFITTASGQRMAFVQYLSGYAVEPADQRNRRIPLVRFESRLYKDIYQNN
compound,measurement,setting,value
CC1(C)S[C@@H]2[C@H](NC(=O)[C@H](N)c3ccccc3)C(=O)N2[C@H]1C(=O)O [ampicillin],log2 fold change,UniProt P02918,-1.56
same,log2 fold change,UniProt P02919,1.86
same,log2 fold change,UniProt P24228,-3.07
same,log2 fold change,UniProt P77754,-0.675
